Measured values reported in ChEMBL document CHEMBL1961873, “Compounds: GSK PKIS; Assays: Nanosyn kinase panel” (2012).

Experiments:
[1] = biological target: Casein kinase I isoform gamma-2 (Homo sapiens) (UniProt P78368); settings: at 1 µM
[2] = biological target: Casein kinase I isoform gamma-3 (Homo sapiens) (UniProt Q9Y6M4); settings: at 0.1 µM
[3] = biological target: Casein kinase I isoform gamma-3 (Homo sapiens) (UniProt Q9Y6M4); settings: at 1 µM
[4] = biological target: Cyclin-dependent kinase 1 (Homo sapiens) (UniProt P06493); settings: at 0.1 µM
Cyclin-dependent kinase 1 (Homo sapiens), sequence (P06493 whole entry, looked up): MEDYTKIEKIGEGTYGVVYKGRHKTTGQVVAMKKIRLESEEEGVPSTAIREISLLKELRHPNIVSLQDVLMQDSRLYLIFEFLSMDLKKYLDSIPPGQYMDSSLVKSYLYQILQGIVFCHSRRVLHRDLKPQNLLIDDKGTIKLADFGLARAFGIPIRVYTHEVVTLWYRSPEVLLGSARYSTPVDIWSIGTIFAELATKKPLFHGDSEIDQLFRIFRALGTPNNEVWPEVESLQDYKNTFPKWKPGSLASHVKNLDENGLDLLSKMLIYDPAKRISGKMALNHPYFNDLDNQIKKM

[5] = biological target: Cyclin-dependent kinase 1 (Homo sapiens) (UniProt P06493); settings: at 1 µM
[6] = biological target: Cyclin-dependent kinase 2 (Homo sapiens) (UniProt P24941); settings: at 0.1 µM
[7] = biological target: Cyclin-dependent kinase 2 (Homo sapiens) (UniProt P24941); settings: at 1 µM
[8] = biological target: Cyclin-dependent kinase 2 (Homo sapiens) (UniProt P24941); settings: at 0.1 µM; remark: listed apart in the source
[9] = biological target: Cyclin-dependent kinase 2 (Homo sapiens) (UniProt P24941); settings: at 1 µM; remark: listed apart in the source
[10] = biological target: CDK3/Cyclin E (Homo sapiens) (UniProt P24864+Q00526); settings: at 0.1 µM;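 also: reported percentages are mean inhibition values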
CDK3/Cyclin E (Homo sapiens), sequence (P24864 whole entry, looked up): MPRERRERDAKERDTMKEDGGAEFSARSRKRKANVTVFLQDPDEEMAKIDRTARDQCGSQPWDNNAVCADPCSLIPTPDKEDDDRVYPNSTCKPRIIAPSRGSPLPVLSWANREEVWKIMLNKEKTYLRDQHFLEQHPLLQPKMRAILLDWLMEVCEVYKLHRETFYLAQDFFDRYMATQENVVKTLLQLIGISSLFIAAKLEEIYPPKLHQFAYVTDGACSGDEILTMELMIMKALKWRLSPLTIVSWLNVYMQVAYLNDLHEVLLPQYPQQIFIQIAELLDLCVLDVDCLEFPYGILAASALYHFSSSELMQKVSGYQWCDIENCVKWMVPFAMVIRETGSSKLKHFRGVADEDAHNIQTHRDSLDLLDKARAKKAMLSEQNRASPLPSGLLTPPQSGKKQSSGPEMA
CDK3/Cyclin E (Homo sapiens), sequence (Q00526 whole entry, looked up): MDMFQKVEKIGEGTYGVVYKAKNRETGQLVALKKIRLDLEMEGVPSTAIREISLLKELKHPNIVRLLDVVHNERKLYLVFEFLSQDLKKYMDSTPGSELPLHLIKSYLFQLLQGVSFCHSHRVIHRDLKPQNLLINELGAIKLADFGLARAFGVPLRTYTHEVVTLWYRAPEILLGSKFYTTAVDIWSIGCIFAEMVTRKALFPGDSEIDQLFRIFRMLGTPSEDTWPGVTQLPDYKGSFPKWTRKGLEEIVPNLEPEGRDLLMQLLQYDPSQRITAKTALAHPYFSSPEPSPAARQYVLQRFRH

Casein kinase I isoform gamma-3 (Homo sapiens), sequence (Q9Y6M4 whole entry, looked up, canonical isoform): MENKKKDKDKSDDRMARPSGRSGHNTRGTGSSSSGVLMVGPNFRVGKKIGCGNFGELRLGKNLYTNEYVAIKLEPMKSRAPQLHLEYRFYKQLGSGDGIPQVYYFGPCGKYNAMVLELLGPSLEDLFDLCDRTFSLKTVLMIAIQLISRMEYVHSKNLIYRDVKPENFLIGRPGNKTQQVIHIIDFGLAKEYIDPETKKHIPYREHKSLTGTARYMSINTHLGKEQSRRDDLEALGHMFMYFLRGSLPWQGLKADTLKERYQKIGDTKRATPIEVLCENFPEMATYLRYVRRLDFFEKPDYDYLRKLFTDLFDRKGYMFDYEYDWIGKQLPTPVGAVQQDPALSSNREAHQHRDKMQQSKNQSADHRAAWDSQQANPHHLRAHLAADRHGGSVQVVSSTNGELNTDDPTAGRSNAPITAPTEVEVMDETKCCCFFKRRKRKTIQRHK
Casein kinase I isoform gamma-2 (Homo sapiens), sequence (P78368 whole entry, looked up, canonical isoform): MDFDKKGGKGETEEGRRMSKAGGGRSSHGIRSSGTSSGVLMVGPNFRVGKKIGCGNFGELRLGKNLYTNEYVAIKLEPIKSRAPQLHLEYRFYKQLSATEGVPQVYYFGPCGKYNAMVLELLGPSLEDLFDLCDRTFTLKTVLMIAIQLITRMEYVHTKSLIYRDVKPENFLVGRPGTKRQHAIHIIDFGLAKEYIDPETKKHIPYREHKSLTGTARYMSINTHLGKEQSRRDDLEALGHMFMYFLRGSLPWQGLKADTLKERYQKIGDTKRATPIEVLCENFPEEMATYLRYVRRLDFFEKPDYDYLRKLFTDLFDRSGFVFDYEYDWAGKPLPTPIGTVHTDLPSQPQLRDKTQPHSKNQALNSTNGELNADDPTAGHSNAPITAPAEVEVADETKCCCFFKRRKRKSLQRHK

Compound | inhibition [1] | inhibition [2] | inhibition [3] | inhibition [4] | inhibition [5] | inhibition [6] | inhibition [7] | inhibition [8] | inhibition [9] | inhibition [10]
COc1ccc(-c2coc3ncnc(N)c23)cc1 | 6.12% | 3.42% | 5.14% | 1.77% | 3.58% | 2.89% | 0.12% | 6.07% | 7.82% | 4.84%
COc1cccc(-n2ncc3c(N/N=C/c4cccc(F)c4)ncnc32)c1 | -0.18% | -1.77% | 0.64% | 1.44% | 33% | 3.77% | 39.1% | 0.9% | 13% | 4%
CCn1c(-c2nonc2N)nc2cnc(Oc3cccc(NC(=O)c4ccc(OCCN5CCOCC5)cc4)c3)cc21 | 3.09% | 1.57% | 1.58% | 0.45% | 3.69% | 2.58% | 7.1% | 2.65% | 5.1% | -0.07%
CC1=C(C(=O)Nc2ccc3[nH]ncc3c2)C(c2ccc3ccccc3c2)CC(=O)N1 (stereo unspecified) | 1.9% | 0.93% | 3.24% | 0.76% | 2.25% | 2.98% | 9.64% | 3.36% | 14.2% | 0.42%
CN(C)c1cc2c(Nc3ccc4nc(Cc5ccccc5)[nH]c4c3)ncnc2cn1 | 5.2% | 3.73% | 4.56% | -0.43% | 1.6% | 2.83% | 6.58% | 4.49% | 5.71% | 3.16%
COc1cc2c(cc1Nc1nc(N3CCc4ccccc43)c3cc[nH]c3n1)N(C(=O)CN(C)C)CC2 | 2.57% | 0.55% | 4.52% | 0.08% | 1.02% | 0.42% | -1.8% | 1.6% | 1.6% | 0.81%
COc1cc(C=NNc2ncnc3c2cnn3-c2ccccc2)ccc1O | 18.1% | 1.55% | 5.99% | 6.11% | 35.8% | 6.03% | 42.1% | 2.88% | 13.7% | 2.09%
Nc1nc(-c2ccccn2)c(-c2ccc3ncccc3n2)s1 | 10.1% | 4% | 17.4% | 0.79% | 3.13% | 1.62% | 1.29% | 4.08% | 5.96% | 2.27%
CS(=O)(=O)CCN(CC#N)Cc1ccc(-c2ccc3ncnc(Nc4ccc(OCc5cccc(F)c5)c(Cl)c4)c3c2)o1 | -2.18% | -1.66% | -4.35% | -3.13% | -3.04% | -1.63% | -2.87% | -2.44% | -4.09% | -2.24%
O=C1NC(=O)C(c2ccccc2Cl)=C1Nc1cccc(O)c1 | 2.79% | 0.98% | 1.47% | 2.95% | 21% | 3.51% | 20.6% | 3.32% | 18.7% | 2.37%
Cc1ccc(NC(=O)c2ccnc(N3CCCC3)c2)cc1-c1ccc(C(=O)NCC2CC2)cc1 | 2.39% | 0.96% | 2.49% | -0.58% | 2.14% | -0.92% | 2.88% | 6.57% | 6.44% | 9.73%
CC1=C(C(=O)Nc2ccc3[nH]ncc3c2)C(c2ccc(Cl)c(Cl)c2)CC(=O)N1 (stereo unspecified) | 1.4% | -0.44% | 1.59% | -0.56% | -1.08% | 0.45% | 4.04% | -0.59% | 3.25% | -0.69%
COc1cc2ncn(-c3cc(OCc4ccccc4C(F)(F)F)c(C(N)=O)s3)c2cc1OC | 1.15% | -0.01% | 1.63% | -4.16% | -1.4% | -2.45% | 1.5% | 0.41% | 4.83% | -1.21%
O=C1NC(=O)C(c2ccc(Cl)cc2)=C1Nc1ccc(Cl)c(C(=O)O)c1 | -1.57% | -0.68% | -1.39% | 0.08% | 1.14% | -1.04% | -8.99% | -0.37% | 0.53% | -0.7%
CS(=O)(=O)Nc1ccc(N/C=C2\C(=O)Nc3ccccc32)cc1 | 2.22% | 0.3% | 3.9% | 1.78% | 9.18% | 1.42% | 18.1% | 2.53% | 22% | 3.36%
CCCN1CCC(Oc2cc(Nc3nc(Nc4cccc(F)c4C(N)=O)c4cc[nH]c4n3)c(OC)cc2Cl)CC1 | 6.61% | -0.08% | 20.9% | -0.34% | 0.53% | 1.48% | 5.95% | -0.16% | 0.71% | 0.11%
COc1cc(C)c(NC(=O)CN(C)C)cc1Nc1nc(Nc2cccc(F)c2C(N)=O)c2cc[nH]c2n1 | 20% | 1.69% | 20.6% | -0.88% | -1.98% | 0.1% | -9.04% | -0.26% | 0.04% | -0.76%
O=C1NC(=O)C(c2cccc(Cl)c2)=C1Nc1ccc(O)c(Cl)c1 | 0.54% | 1.06% | 0.9% | 0.73% | 7.55% | 1.84% | 6.86% | 2.79% | 10.6% | 3.01%
[O-][S+]1CCN(Cc2ccc(-c3ccc4ncnc(Nc5ccc(OCc6ccccc6)c(F)c5)c4c3)o2)CC1 | 3.2% | 1.87% | 3.97% | 0.66% | 0.48% | 1.07% | -1.12% | 1.88% | 2.86% | 5.36%
CS(=O)(=O)CCNCc1nc(-c2ccc3ncnc(Nc4ccc(F)c(Cl)c4)c3c2)cs1 | 0.64% | 2.39% | 3.39% | -1.31% | -0.06% | 0.75% | 9.99% | 0.06% | 1.32% | 0.76%

Compound | inhibition [1] | inhibition [2] | inhibition [3] | inhibition [4] | inhibition [5] | inhibition [6] | inhibition [7] | inhibition [8] | inhibition [9] | inhibition [10]
Fc1cccc(COc2ccc(Nc3ncnc4sc(-c5cccs5)cc34)cc2Cl)c1 | 0.26% | -0.15% | 0.1% | 0.75% | 1.12% | -0.17% | 1.85% | 3.98% | 2.92% | -0.06%
CC1=C(C(=O)Nc2ccc3[nH]ncc3c2)C(c2ccc(F)cc2)NC(=O)N1 (stereo unspecified) | 1.77% | 0.29% | 0.47% | 0.21% | -0.93% | 3.84% | 7.76% | 2.47% | 9.24% | 3.12%
NC(=O)c1cccc(Nc2nccc(Nc3cccc4[nH]ncc34)n2)c1 | 1.89% | -2.55% | 9.56% | 1.69% | 14.5% | 10.3% | 59.9% | 3.38% | 34.2% | 1.14%
O=C1NC(=O)C(N2CCc3ccccc32)=C1c1ccc(Cl)cc1 | 5.08% | 4.47% | 3.56% | 1.77% | 3.26% | -1.05% | 0.31% | 5.31% | 6.11% | 3.85%
CS(=O)(=O)CCNCc1ccc(-c2ccc3ncnc(Nc4ccc(OCc5ccccc5)c(Cl)c4)c3c2)o1 | 0.01% | 0.7% | -0.59% | 2.72% | 3.96% | 2.6% | 3.73% | 3.64% | 4.5% | 0.1%
CCN1CCC(CC(=O)Nc2n[nH]c3nc(-c4cccs4)c(Br)cc23)CC1 | -0.99% | -2.3% | 0.47% | 0.69% | 5% | 0.61% | 6.41% | -0.6% | 5.24% | -0.39%
Cc1nnc(-c2ccc(C)c(-c3ccc(C(=O)Nc4cccc(C#N)c4)cc3)c2)o1 | 1.54% | 1.46% | 0.25% | 0.88% | 1.11% | 1.13% | 0.6% | 1.82% | 2.15% | 4.52%
CC(C)=Cc1cccc2c1/C(=N/Nc1ccc(S(N)(=O)=O)cc1)C(=O)N2 | 0.64% | -0.08% | 2.43% | 28.7% | 69.7% | 103% | 92.4% | 74.1% | 79.3% | 68.5%
O=C(Nc1n[nH]c2nc(-c3ccco3)c(Br)cc12)C1CC1 | 2.51% | 2.64% | 0.87% | 0.89% | 5.15% | 3.87% | 28.4% | 3.75% | 9.11% | 3.8%
CC(=O)Nc1cccc(C#Cc2cncnc2Nc2ccc(OCc3cccc(F)c3)c(Cl)c2)n1 | -2.14% | -0.5% | -0.34% | -0.13% | -0.16% | -1.04% | -0.26% | -1.65% | -0.18% | 1.2%
COc1ccc2cc(-c3c(-c4ccncc4)nc(-c4ccc([S+](C)[O-])cc4)n3C)ccc2c1 (stereo unspecified) | 2.6% | 1.16% | 3.28% | 0.99% | 2.01% | 1.21% | 1.86% | 3.23% | 3.44% | 4.02%
CCn1c(-c2nonc2N)nc2cncc(C(=O)N3CCNCC3)c21 | 4.57% | 3.46% | 3.18% | 2.63% | 1.24% | 3.94% | 2.62% | 3.71% | 3.23% | -1.18%
Nc1ncnc2occ(-c3ccc(NC(=O)Nc4cc(C(F)(F)F)cc(C(F)(F)F)c4)cc3)c12 | 1.8% | 1.91% | 1.31% | -0.06% | 4.1% | 0.86% | 2.88% | 1.68% | 3.96% | -1.28%
COc1cc2ncn(-c3cc(O[C@H](C)c4ccccc4Cl)c(C(N)=O)s3)c2cc1OC | 2.68% | 2.15% | 3.1% | 0.89% | 6.45% | – | – | – | – | 2.71%
CCc1cccc(NC(=O)Nc2ccc(Oc3ccc4nc(NC(=O)OC)[nH]c4c3)cc2)c1 | 0.48% | 0.13% | 2.93% | -1.03% | 0.5% | 0.71% | 1.95% | 3.03% | -0.35% | 1.01%
COc1ccc(-c2ccncc2)cc1C(N)=O | 3.82% | 3.17% | 1.39% | 2.26% | 0.88% | 3.39% | 2.68% | 3.05% | 4.66% | -2.82%
Cc1nn(C)c2cc(N(C)c3ccnc(Nc4cccc(S(N)(=O)=O)c4)n3)ccc12 | 2.93% | 0.54% | 3.06% | 0.25% | 5.8% | -0.61% | 2.33% | 2.2% | 8.5% | 1.91%
Cc1cc(O)cc(C)c1/C=C/c1cncc(-c2nn[nH]n2)c1 | 3.73% | -0.15% | 1.13% | -2.89% | -3.31% | -1.42% | 2.36% | 0.42% | 0.7% | 2.82%
COc1cc2ncn(-c3cc(OCc4ccccc4Cl)c(C(N)=O)s3)c2cc1OC | 1.68% | 1.38% | 2.71% | 1.92% | 6.22% | 1.7% | 6.39% | 2.24% | 5.06% | 3.11%
